From PubChem BioAssay (EPA / NIEHS)
Results filed as inconclusive are left out. The source made the active and inactive calls. Rule for the calls: active = hit-call score of the fitted dose curve at least 0.9, where 1 is the maximum; inconclusive = response in the unintended direction; inactive = score below 0.9.

Target: Retinoic acid receptor RXR-alpha (Homo sapiens) (UniProt P19793)
Test: ATG_RXRa_TRANS: Attagene TRANS-FACTORIAL HepG2 Assay for human Retinoid X Receptor alpha (RXRa) (AID 2283012)
Procedure: ATG_TRANS is a cell-based, multiplexed-readout assay that uses HepG2, a human liver cell line, with measurements taken at 24 hours after chemical dosing in a 24-well plate.ATG_RXRa_TRANS is one of 30 assay component(s) measured or calculated from the ATG_TRANS assay. It is designed to make measurements of mRNA induction, a form of inducible reporter, as detected with fluorescence intensity signals by Reverse transcription polymerase chain reaction (RT-PCR) and Capillary electrophoresis technology.Data from the assay component ATG_RXRa_TRANS was analyzed into 1 assay endpoint. This assay endpoint, ATG_RXRa_TRANS, was analyzed in the positive analysis fitting direction relative to DMSO as the negative control and baseline of activity. Using a type of inducible reporter, measures of mRNA for gain-of-signal activity can be used to understand the reporter gene at the transcription factor-level as they relate to the gene RXRA. Furthermore, this assay endpoint can be referred to as a primary readout, because this assay has produced multiple assay endpoints where this one serves a reporter gene function. To generalize the intended target to other relatable targets, this assay endpoint is annotated to the nuclear receptor intended target family, where the subfamily is non-steroidal.
Human liver HepG2 cells are transiently transfected with multiple reporter transcription units (MRTUs) in 6-well plates using FuGene 6 reagent (Roche; 3 ml FuGene/1 mg DNA). The MRTU constructs are regulated by a cis-regulating element (promoter). […] A major difference between the CIS and TRANS system is that in CIS activities of endogenous TFs are measured, whereas the TRANS assay evaluates changes in activities of exogenous, chimeric NR-Gal4 proteins. […] At the end of 24 hour incubation, total RNA was isolated using TriZol reagent (Invitrogen). The isolated RNA is then reverse-transcribed using oligo(dT) primer and Mo-MLV reverse transcriptase (Invitrogen) with DNAse I (Ambion) treatment for 30 min. The one-tenth of the produced cDNA was amplified by PCR using Taq DNA polymerase (Invitrogen) and two reporter sequence-specific primers. The PCR products were fluorescently labeled by primer extension with 6-arboxyfluorescein (6-FAM) 5'-labeled reporter sequence-specific primer (2 min at 95 C, 20 s at 68 C and 10 min at 72 C) and these products were digested with 5U of HpaI (New England Biolabs) for 2h at 37 C. The fragments were purified using Qiaquick PCR columns (Qiagen), analyzed on an ABI 3130xL genetic analyzer (Applied Biosystems) with peak positions identified by using a set of X-rhodamine (ROX)-labeled MapMarker1000 molecular weight standards (BioVentures). The raw capillary electrophoresis data was processed using Attagraph software (Attagene).

Chain of Retinoic acid receptor RXR-alpha (Homo sapiens) (P19793 whole entry, looked up): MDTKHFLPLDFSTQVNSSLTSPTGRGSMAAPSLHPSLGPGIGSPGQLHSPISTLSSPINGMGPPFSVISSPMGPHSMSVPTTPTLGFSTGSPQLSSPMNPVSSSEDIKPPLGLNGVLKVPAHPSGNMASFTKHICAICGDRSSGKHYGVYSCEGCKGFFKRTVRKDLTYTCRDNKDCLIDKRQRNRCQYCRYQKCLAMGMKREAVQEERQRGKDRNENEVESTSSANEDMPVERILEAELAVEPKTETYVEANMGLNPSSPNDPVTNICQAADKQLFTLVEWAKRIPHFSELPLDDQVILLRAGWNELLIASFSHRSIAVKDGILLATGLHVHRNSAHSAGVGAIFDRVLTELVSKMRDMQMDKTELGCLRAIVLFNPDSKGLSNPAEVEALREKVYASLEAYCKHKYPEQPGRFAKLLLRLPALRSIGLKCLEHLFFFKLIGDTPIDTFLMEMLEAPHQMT

Compound	outcome	AC50
CC(C)(OOC(C)(C)c1ccccc1)c1ccccc1	inactive	
CCCCCCCCCCCCCN1CC(C)OC(C)C1 (stereo not given)		26.4 µM (active)
O=[N+]([O-])C(Br)(CO)CO	inactive	
O=Cc1ccco1	inactive	
Nc1ccc(N=Nc2ccccc2)cc1	inactive	
C=CCc1ccc2c(c1)OCO2	inactive	
Cc1cccc(N)c1N	inactive	
CC(C)(C)C(O)(CCc1ccc(Cl)cc1)Cn1cncn1 (stereo not given)	inactive	
CN(C)c1ccccc1	inactive	
Nc1ccc([N+](=O)[O-])cc1	inactive	
CCCCOC(=O)c1ccccc1C(=O)OCc1ccccc1	inactive	
Nc1ccc(Cl)cc1N	inactive	
C1=Cc2cccc3cccc1c23	inactive	
O=C(Oc1ccc(Br)cc1)N1CCN2CCC1CC2	inactive	
CNC(=O)Oc1cccc2c1OC(C)(C)C2	inactive	
CC(C)(O)c1cnn2c(-c3ccc(F)c(-c4c(F)cccc4C#N)c3)cnc2n1	inactive	
c1ccc(NNc2ccccc2)cc1	inactive	
c1ccc(N=Nc2ccccc2)cc1	inactive	
[As]#[In]	inactive	
Nc1ccc(Oc2ccc(N)cc2)cc1	inactive	

Compound	outcome	AC50
Cc1ccc([N+](=O)[O-])cc1	inactive	
CC(C)COC(=O)c1ccccc1C(=O)OCC(C)C	inactive	
ClCCOCCCl	inactive	
O=C1CCCO1	inactive	
Oc1ccccc1Cl	inactive	
CCC12COCN1COC2	inactive	
ClC1=C(Cl)C2(Cl)C3C(Cl)C=CC3C1(Cl)C2(Cl)Cl (stereo not given)	inactive	
C[C@]12C=CC3=C4CCC(=O)C=C4CC[C@H]3[C@@H]1CC[C@@H]2O	inactive	
c1ccc2c(c1)-c1cccc3cccc-2c13	inactive	
CS(=O)(=O)NC(=O)c1cc(Oc2ccc(C(F)(F)F)cc2Cl)ccc1[N+](=O)[O-]	inactive	
[Cl-].[Cl-].[Hg+2]	inactive	
Nc1ccc(Cc2ccc(N)cc2)cc1	inactive	
CN(C)C(=O)Nc1ccc(Cl)cc1	inactive	
OCCOCCO	inactive	
Oc1ccc2ccc3cccc4ccc1c2c34	inactive	
O=C(Nc1ccccc1)c1ccccc1I	inactive	
Brc1ccc(Oc2ccccc2)cc1	inactive	
CCCCCCCCOC(=O)c1ccc(C(=O)OCCCCCCCC)c(C(=O)OCCCCCCCC)c1	inactive	
CCN(CC)CCO	inactive	
Cc1ccc(N)c(N)c1	inactive	
